Only some compounds are listed: those with a hit (about 19% of all), similar ones and a draw of the others.
DT40 TDP1 no CPT – qHTS for Inhibitors of human tyrosyl-DNA phosphodiesterase 1 (TDP1): qHTS in cells in absence of CPT | AID 686978, 2013 | DT40 Tdp1-/- hTDP1 cells, no CPT, ATP luminescence, 48 h | actives 15% (n = 420,000) | Potency, µM (series often up to 46.2 µM), for the others: at the highest dose activity change, negative = growth inhibition, most hits filed as inhibitors; further: potency means the concentration at half of the fitted maximal effect; nearly all actives have a fitted effect of over 55% in size
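Luminescent ATP content (CellTiter-Glo) served as the growth readout. Knockout chicken DT40 cells expressing human TDP1 were exposed to compounds without camptothecin for a minimum 48 hr at 37 °C.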
HT1080NT lethal – kills 2HG-producing HT-1080-NT fibrosarcoma cells; HT-1080-NT fibrosarcoma viability, CellTiter-Glo ATP luminescence, 48 h; Potency, µM (highest dose often 46.1 µM), without a hit: at the top dose activity, negative = less viability, usual class: cytotoxic; actives 1.6% (n = 360,000); AID 686970;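 further: NT is the 2HG producing partner of a matched IDH1 knockdown line; potency means the concentration at half of the fitted maximal effect; 0% = DMSO-treated cells and -100% = media-only wells without cells; nearly all actives have a fitted effect of over 55% in size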
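Read-out is CellTiter-Glo luminescence after 10 minutes at room temperature, following 48 hours' compound treatment of HT-1080-NT cells (750 cells/well, RPMI, 5% FBS, 37 degrees C).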
HT1080 IDH1KD tx – HT-1080 IDH1 knockdown cell toxicity (counter line). Potency, µM (highest dose often 46.1 µM), inactives show at the highest dose activity, negative = toxicity, actives largely listed as cytotoxic. actives 2% (n = 360,000). AID 686971. HT-1080 IDH1 knockdown viability, ATP luminescence, 48 h;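 further: potency means the concentration at half of the fitted maximal effect; 0% = DMSO wells and -100% = cell-free medium wells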
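In this qHTS, HT-1080 cells depleted of IDH1 are exposed for 48 h at 37 °C to compound titrations. Toxicity is scored from CellTiter-Glo luminescence, with DMSO as full viability and medium alone as none.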
uPA generation – inhibitors of cell surface uPA generation; AID 540303; cell surface uPA generation assay, qHTS; Potency, µM (titrated, usually from 38.3 µM), inactives show at the top dose activity change, negative = inhibition, usual class: inhibitors; actives 0.31% (n = 330,000); active means well fitted inhibition curve with a large enough effect; inconclusive means small, poorly fitted or top-dose-only effect; inactive means no such curve, though single readings can be large or run the other way; tested in mouse RAW 264.7 cells; further: potency means the concentration at half of the fitted maximal effect; nearly all actives have a fitted effect of over 55% in size
TDP1 cell CPT – DT40-hTDP1 cell growth loss with CPT | chicken DT40 Tdp1-/-;hTDP1 cells + 20 nM CPT, ATP luminescence, 48 h | Potency, µM (top dose mostly 46.2 µM), for inactives: at the highest dose activity change, negative = growth inhibition, hits mostly inhibitors | actives 12% (n = 420,000) | AID 686979; further: potency means the concentration at half of the fitted maximal effect; nearly all actives have a fitted effect of over 55% in size
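Chicken DT40 Tdp1-/- cells stably complemented with human TDP1 were seeded at 400 cells/well in medium containing 20 nM camptothecin, exposed to pin-transferred compounds, and grown at 37 °C for at least 48 hr. Viability was read as ATP luminescence.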
IL-1B inflam inh – inhibitors of inflammasome signaling (IL-1 beta secretion); THP-1 LPS/ATP IL-1B secretion, AlphaLISA, 16 h; hits give low values; activity change, % at 57.5 µM; actives 4.7% (n = 360,000); in the data active means activity change below about -50%; inconclusive means mostly about -30% to -49%
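THP-1 cells pretreated 1 hr with compounds (up to 57.5 uM final), then stimulated with LPS (250 ng/mL final) plus ATP (1.25 mM final); secreted IL-1B measured by AlphaLISA after 16 hr, decreased signal indicating inhibition.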
Numbers without * were called inactive; ? = inconclusive; · = not tested or not shown; [ ] = dose if it differs, or a comment. Unless noted, the call rests on the fitted dose curve; in most records, active means well fitted curve in the direction sought with a large enough effect; inconclusive means small, poorly fitted or top-dose-only effect, or another doubt; inactive means no such curve, though single readings can be large; an effect the other way counts as inactive or inconclusive. Unless noted, on the % scale 0 is the no-effect control and ±100 the full control effect.

SMILES	DT40 TDP1 no CPT	HT1080NT lethal	HT1080 IDH1KD tx	uPA generation	TDP1 cell CPT	IL-1B inflam inh
CCCCCOC(=O)Nc1ccc(S(=O)(=O)Nc2cccc([N+](=O)[O-])c2)cc1	?	?	?	3%	-21%	-88*
CCOc1ccc(CCN2C(=O)C(=O)N([C@@H](CC(C)C)CN3CCC[C@@H]3CN3C(=O)C(=O)NC[C@@H]3Cc3ccccc3)C[C@@H]2Cc2ccc(O)cc2)cc1	?	-10%	-9%	5%	?	-52*
O=C(COc1ccc(Cl)cc1Cl)NC(=O)c1ccccc1	18%	-3%	2%	0%	-8%	-5
CC1(C)OC2OC(C(=O)N/N=C/c3ccccc3F)C3OC(C)(C)OC3C2O1 (configuration not stated)	-3%	-2%	5%	6%	1%	38
CCOc1ccc(N(C)S(=O)(=O)c2ccc3[nH]cc(C(=O)NCC(OC)OC)c(=O)c3c2)cc1	26µM*	-2%	0%	1%	?	5
COC(=O)c1ccc(OC(=O)C23CCC(C)(C(=O)O2)C3(C)C)cc1 (configuration not stated)	-3%	0%	10%	3%	-23%	34
COc1ccc(/C=C/C(=O)OCC(=O)Nc2cc(S(=O)(=O)N(C)C)ccc2Cl)cc1	0%	17%	18%	3%	3%	-4
COc1ccc(CCN(C)C(=O)c2cc(S(=O)(=O)N3CCCCCC3)ccc2OC)cc1OC	?	0%	-13%	-15%	?	-1
Cc1ccc(N2C(=O)CSC2c2cccnc2)c(Cl)c1 (configuration not stated)	21µM*	?	?	-14%	18µM*	26
O=C(N/N=C/c1ccc([N+](=O)[O-])o1)c1cc(-c2ccc(-c3ccccc3)cc2)nc2ccccc12	0.46µM*	?	?	-17%	4.1µM*	-8
COc1ccccc1-c1cc(C(=O)N/N=C/c2sccc2C)c2ccccc2n1	1µM*	-21%	-19%	-16%	6.5µM*	-20
c1ccc(N=c2nc(-c3ccccc3)n(-c3ccccc3)s2)cc1	5.6µM*	·	·	·	6.3µM*	·
CC(C)(C)c1ccccc1OCCCCCn1ccnc1	?	?	?	2%	?	-98*
Cc1ccc2nc(NCc3ccccc3Cl)c3nnnn3c2c1	10µM*	·	·	·	?	·
Fc1ccc(-c2cc(-c3ccccc3)c3c(n2)-c2cc(F)ccc2OC3)cc1	-15%	·	·	·	-11%	·
CN(C(=O)c1cccc(NC(=O)Cc2ccc(NC(=O)C3CCCN(C(=O)C4CCCCC4)C3)cc2)c1)C1CCCC1 (configuration not stated)	?	-2%	-2%	9%	?	38
CCCN(CCC)C(=O)CC(c1ccc(F)cc1)c1ccco1 (configuration not stated)	21µM*	-19%	-9%	-5%	?	?
CCOc1ccc(NC(=O)COc2ccc(S(=O)(=O)N3CCOCC3)cc2)cc1	?	12%	18%	-12%	3.3µM*	8
CCOc1ccc(C(=O)NC(=S)Nc2ccccc2N2CCC(C)CC2)cc1[N+](=O)[O-]	16µM*	10%	7%	7%	?	-4
C=C1NN(Cc2ccccc2)C(=O)N1c1ccc(OC)cc1	-17%	·	·	·	8%	·
COC(=O)[C@@H]1CCCN1Cc1ccc2c(c1)CN(Cc1cc(OC)c3c(c1)OCO3)CCO2	?	·	·	·	23%[9.04 µM]	·
CC(C)(C)c1ccc(C(=O)Nc2ccc(O)c3c(=O)cc(-c4cccc(Cl)c4)oc23)cc1	7.3µM*	8%	1%	-4%	5.8µM*	15
CC(=O)c1c(C)[nH]c(C(=O)NCC2CCCCC2)c1C	-9%	9%	-3%	-18%	-2%	12
CCOC(=O)c1c(S(=O)(=O)NCC(=O)N(C)Cc2ccccc2)c(C)n(C)c1C	-13%	·	·	·	-19%	·
CC(=O)c1cccc(NC(=O)C(C)OC(=O)Cc2c[nH]c3ccccc23)c1 (configuration not stated)	2%	-2%	-7%	3%	-3%	8
SMILES	DT40 TDP1 no CPT	HT1080NT lethal	HT1080 IDH1KD tx	uPA generation	TDP1 cell CPT	IL-1B inflam inh
O=C(C1CCN(S(=O)(=O)c2cccc3nonc23)CC1)N1CCCCC1	-9%	-1%	2%	2%	-1%	16
Cc1ccc(Cl)cc1N1CCN(c2nc3ccccc3c3nc(-c4cccnc4)nn23)CC1	-9%	·	·	·	-14%	·
CCCn1c2ccccc2c2cnn(CC(=O)NC3CCCCC3C)c(=O)c21 (configuration not stated)	18µM*	-2%	2%	5%	?	13
Clc1ccc2oc3c(Cl)ncnc3c2c1	6.5µM*	-15%	6%	-18%	18µM*	-101*
Cc1cn2c(=O)cc(COc3cccc(NC(=O)c4ccccc4C)c3)nc2s1	?	·	·	·	-21%	·
CN(CC(=O)Nc1ccc(F)cc1)C(=O)c1cn(-c2ccccc2)nc1-c1cccs1	?	-10%	-2%	2%	?	-60*
COC(=O)C[C@H]1C=C[C@@H](NC(=O)C2CC2)[C@@H](CO)O1	3%	18%	29%	·	3%	22
CN1C[C@@H]2[C@@H]3C(=O)N(C)C(=O)[C@@H]3[C@](Cc3ccccc3)(C1=O)N2C(=O)c1ccccc1	-2%	8%	9%	-2%	-6%	50
C#CCOC(=O)CN1C(=O)c2cccc3cccc(c23)C1=O	0%	-1%	-1%	-3%	-4%	-2
Cc1cccc(C)c1NS(=O)(=O)c1ccc(-c2cnc(C3CC3)o2)cc1	0.12µM*	0.082µM*	0.16µM*	-70%	0.0058µM*	50
COc1cccc(CN2CCC2(C)C(=O)Nc2ccc(C)cc2)c1F (configuration not stated)	23µM*	?	-18%	·	16µM*	1
COc1ccc(Cc2c(-c3ccc(F)cc3)nc3cc(C)c(Br)c(C)n23)c(C)c1	18µM*	-26%	-19%	·	?	81
CCOc1ccc(S(=O)(=O)N2CCC(C(=O)NCC3CCCO3)CC2)cc1Cl (configuration not stated)	-26%	2%	28%	5%	-18%	-12
CC(=O)Nc1ccc(/C=C/c2nc3ccccc3[nH]c2=O)cc1	2%	5%	-2%	1%	2%	-13
N=c1ccn2c(n1)OCC1C2O[C@@H](O)[C@H]1O (some centres not stated)	0.15µM*	·	·	·	0.13µM*	·
N#Cc1ccc(NC(=O)c2ccc3c(c2)nnn3C2CCCC2)cc1	-10%	·	·	·	-16%	·
COc1ccc2[nH]cc(S(=O)(=O)c3ccc(C)c(C)c3)c(=O)c2c1	-20%	·	·	·	-13%	·
COc1cccc(Cn2cnc(-c3ccccc3OC)c2-c2cccnc2)c1	?	?	-7%	·	?	-6
